# Many of the other results were omitted from the sample, so hits are more common in it than they were.
# ST2 inh – blocks human ST2 binding to IL-33; Q01638; AlphaLISA ST2-Fc/biotin-IL-33 interaction, 1 h; inhibition, % for hits at 17 µM; hit rate 2.3% among 78,000; in the data active = inhibition above about 30%
# Target sequence (Q01638 whole entry, looked up): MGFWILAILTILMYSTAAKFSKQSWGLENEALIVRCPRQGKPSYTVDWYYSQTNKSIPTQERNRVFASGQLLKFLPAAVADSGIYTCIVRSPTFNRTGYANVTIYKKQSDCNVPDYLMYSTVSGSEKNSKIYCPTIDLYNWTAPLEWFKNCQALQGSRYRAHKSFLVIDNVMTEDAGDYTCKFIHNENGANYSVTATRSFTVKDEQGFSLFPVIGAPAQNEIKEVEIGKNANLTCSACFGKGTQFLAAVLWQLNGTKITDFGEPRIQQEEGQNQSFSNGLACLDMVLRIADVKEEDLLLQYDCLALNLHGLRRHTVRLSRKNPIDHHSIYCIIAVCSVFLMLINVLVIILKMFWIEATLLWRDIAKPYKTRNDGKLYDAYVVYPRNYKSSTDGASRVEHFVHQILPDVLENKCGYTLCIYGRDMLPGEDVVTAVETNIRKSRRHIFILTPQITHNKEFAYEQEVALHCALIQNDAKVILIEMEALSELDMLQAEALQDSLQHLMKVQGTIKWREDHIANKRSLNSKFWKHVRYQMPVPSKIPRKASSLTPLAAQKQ
# The depositor's hits bear a star; i = inactive; ! = not confirmed by another sample.
SMILES,ST2 inh
CCCCNC(=O)c1sc2ccccc2c1Cl,i
O=C(N=c1scc(-c2ccc(Cl)cc2)n1Cc1ccco1)c1ccccc1,i
Cc1ccc(-c2nnc(-c3ccc(Cl)cc3)o2)cc1,i
CC1(C)CC(=O)C(C(C2=C(O)CC(C)(C)CC2=O)c2cccc(O)c2)C(=O)C1 (stereo not drawn),i
CC(=O)c1ccc(N2CN=c3s/c(=C\c4cccnc4)c(=O)n3C2)cc1,i
CSc1ccc(CN2CCCC(C(=O)N3CCCCCC3)C2)cc1 (stereo not drawn),i
CC(C)(C)NC(=O)C1CCCN1S(=O)(=O)c1cccc2nsnc12 (stereo not drawn),i
CCOC(=O)c1ccc2c(c1)N(Cc1c(F)cccc1Cl)C(=O)CS2,i
CCOc1ccc(OC(=O)Cn2c3ccccc3c(=O)c3ccccc32)cc1,i
Cc1ccc(N2C(=O)S/C(=C\c3ccc4c(c3)OCO4)C2=O)cc1,i
CC(=O)NC(C(=O)N1CCc2c(cnc(C)c2CNC(=O)c2ccsc2)C1)C(C)C (stereo not drawn),i
C[C@@H]1CC[C@@]2(C)C(CO)=CCC[C@@H]2[C@@]1(C)CC/C(=C/C(=O)O)CO,36%*
Cc1ccc(CS(=O)(=O)NCc2cnn3ccccc23)cc1,i
COc1cc2c3c(c1)C(C)=CC(C)(C)N3C(=O)C2=O,70%*
COc1cccc(CC2CN(C(=O)C(=O)c3ccco3)CCO2)c1 (stereo not drawn),i
COc1cccc(NC(=O)NC[C@H]2O[C@@H](CO)[C@@H](O)[C@H]2N2CCC(C)CC2)c1,i
Cc1ccc(CN2CC34C=CC(O3)C(C(=O)NCc3ccccc3)C4C2=O)cc1 (stereo not drawn),i
CCN(CC)c1cc(C)c2cc(NC(=O)C3CC3)ccc2n1,i
O=C1Nc2ccccc2C(O)(C(=O)NCc2ccc3c(c2)OCO3)N1c1ccccc1 (stereo not drawn),30%*
c1cncc(CNc2c3ccccc3nc3ccccc23)c1,i
CC1(C)CC(NC(=O)c2cccc(I)c2)CC(C)(C)N1,i
O=C1CCCN1C1CCN(Cc2cnc(N3CCOCC3)nc2)CC1,i
CC(=O)c1cc(C(=O)N2CCc3c(cc(-c4cccc5nc(C)ccc45)c(=O)n3CC3CC3)C2)cs1,i
COc1ccc(N2CCN(Cc3cc(OC)c(O)c([N+](=O)[O-])c3)CC2)cc1,i
CNc1ncc(CN(C)c2nc(-c3cccnc3)nc3c2cnn3C)cn1,46%*
SMILES,ST2 inh
NC(=O)C(=O)NC1CCCN(Cc2ccc(F)cc2)C1 (stereo not drawn),i
CN(CC1CCCO1)c1nc(-c2ccc([N+](=O)[O-])cc2)cs1 (stereo not drawn),54%*
COc1cc(OC)c(OC)cc1CN1CCN(Cc2cc(OC)c(OC)cc2[N+](=O)[O-])CC1,i
CCc1nc(C)cc(N2CCCC(C(=O)c3ccccc3OC)C2)n1 (stereo not drawn),i
CCOC(=O)C1C(=O)C=C(c2ccco2)CC1c1cccs1 (stereo not drawn),i
c1cc2c(-c3ccc(CN4CCOCC4)cn3)cc(NC3CCCC3)nc2[nH]1,i
CCOc1ccc(C(=O)N2CCN=C2SCc2ccc(C)cc2)cc1,i
CNC(=O)CN1C(=O)/C(=C/c2ccccc2C)Sc2ccccc21,i
CC(=O)n1cc(/C=C2\N=C(c3cccc(C)c3)OC2=O)c2cc(Br)ccc21,i
CC1=C(C(N)=O)C(c2cccc(F)c2)n2nc(SCc3ccccc3)nc2N1 (stereo not drawn),32%*!
N/C(Cc1ccc(Cl)cc1Cl)=N/OC(=O)c1cccs1,i
O=C(NCCC1=CCCCC1)C1CCC(CNS(=O)(=O)c2cccc3nsnc23)CC1 (stereo not drawn),i
CCn1ccnc1CNC(=O)c1coc(CN2CCN(Cc3ccccc3)CC2)n1,i
CCOc1ccc(S(=O)(=O)NCc2nc3cccnc3n2Cc2cccc(OC)c2)cc1,i
O=C(NCCN1CCN(c2ccccc2F)CC1)c1ccc2nc3ccc(Cl)cc3c(=O)n2c1,i
Clc1ccc(CN2CCC(OCc3cccnc3)CC2)s1,i
NNc1ccc2c(Cl)cc(Cl)c(O)c2n1,35%*
NS(=O)(=O)c1ccc(CCNC(=O)C2CCN(c3ccc(-c4cccs4)nn3)CC2)cc1,i
CCOc1ccc(CNc2nc(-c3nnc(-c4ccc(C)cc4)o3)nc3ccccc23)cc1,i
O=C(NCCc1cn2ccsc2n1)Nc1nnc(C(F)(F)F)s1,i
Cc1ccc(S(=O)(=O)N=C2C=C(Nc3cccc(C(=O)O)c3)C(=O)c3ccccc32)c(C)c1,48%*
O=[N+]([O-])c1ccc2nc(-c3ccco3)c(-c3ccco3)nc2c1,36%*
Cc1cccc(NC(c2cccc(Cl)c2)c2ccc3cccnc3c2O)n1 (stereo not drawn),34%*
Cc1[nH]n(-c2ccccc2)c(=O)c1C=Nc1cccc(N)c1,i
